Consider 16 compounds from PubChem BioAssay (NCI).

The panel holds about 83,000 compounds, 20% with a hit somewhere; the sample as a whole holds those more often.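 Interpretation: 100, growth as untreated; towards 0, rising growth inhibition; 0, no net growth; 0 to -100, cell death. Compounds scoring below 10 were considered active.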 The source made the active and inactive calls.

This experiment concerns MDA-MB-435 melanoma. The experiment is described as follows: NCI-60 one-dose screen, 48 h (100 = growth as untreated, 0 = no growth, -100 = all killed). Particulars: 10 µM unless noted.
`Cc1cc(C)c(C=O)c(C)c1`: the growth is 103% (inactive).
Consider `CS(=O)(=O)Nc1cc(-c2ccc3ncnc(Nc4ccc5[nH]ncc5c4)c3c2)cnc1Cl`, for which the growth is 75% (inactive).
As to `O=c1[nH]c2c(s1)CCCC2CN1CCCCC1` (stereo unspecified), the growth was 107% (inactive).
Consider `CCCc1cc2c(cc1Br)OCO2`, for which the growth is 110% (inactive).
Turning to `CCN(CCNc1cc(OC)cc2cccnc12)CCc1ccccc1`, the growth was 104% (inactive).
In the case of `Cc1c([N+](=O)[O-])cc(C(C)(C)C)cc1[N+](=O)[O-]`, the growth is 107% (inactive).
With `COc1ccccc1/C=C1\Oc2cc(OCCCN3CCCC3)ccc2C1=O`, the growth was 91.4% (inactive).
Under `O=C(O)CNC(=O)CN1C(=O)c2ccccc2C1=O` stands 107% (inactive).
With `CCN(CC)CCCC(Nc1c2ccc(Cl)cc2nc2ccc(OC)cc12)c1ccc(Cl)cc1` (stereo unspecified), the growth is -88.2% (active).
To `COc1cc(CNC(=O)CCCCC[P+](c2ccccc2)(c2ccccc2)c2ccccc2)c(OC)c2c1OCO2` belongs 39% (inactive); to `COc1cccc2cc(-c3cc4ccccc4[nH]3)/c(=N/C(=S)Nc3ccc(C)cc3)oc12`, 85.1% (inactive); to `COc1cc2nnn3c4ncccc4c(N=O)c3c2cc1OC`, 90.5% (inactive).
As for `COc1cc(NCC(O)CN(CC(C)C)C2CCCC2)c2ncccc2c1` (stereo unspecified), the growth was 107% (inactive).
Under `CCCCCCCCN1C(=O)/C(=c2\sc3n(c2=O)C2C(NN=3)N(CC)C(=O)N2CC)c2ccccc21` (stereo unspecified) stands 57.3% (inactive); under `O=C(Nc1ccccc1)Oc1ccccc1-c1ccccc1`, 99.9% (inactive).
To `CC1(c2ccccc2)NC(=O)N(CC(=O)Nc2cccc(I)c2)C1=O` (stereo unspecified) belongs 102% (inactive).
